A short description of assay [1]: NCI Yeast Anticancer Drug Screen. Data for the rad50 strain (AID 155).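 Note: 0% = growth of vehicle-only cultures of the same strain.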 The note with it: S. cerevisiae rad50 strain growth inhibition, hits give high values. In short, it runs like this: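 Relative growth inhibition (compound vs vehicle) was measured in yeast with a defined repair-gene alteration.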
Assay [2] can be described thus: NCI Yeast Anticancer Drug Screen. Data for the mec2-1 strain (AID 157). The conditions noted are these: S. cerevisiae mec2-1 strain, hits give high values. In short, it runs like this: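 Cells of the genetically defined mec2-1 yeast strain are incubated with test compound. Inhibition of growth is calculated against vehicle-treated controls.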
The nature of assay [3]: NCI Yeast Anticancer Drug Screen. Data for the sgs1 mgt1 strain (AID 161).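 Note: 0% = growth of cultures given vehicle only.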 The conditions noted are these: S. cerevisiae sgs1 mgt1 strain, hits give high values. In short, it runs like this: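 Test agents were incubated with a DNA-repair-mutant yeast strain. Growth was then read and compared against vehicle-treated controls.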
Assay [4] in a line: NCI Yeast Anticancer Drug Screen. Data for the cln2 rad14 strain (AID 165).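 Note: 0% = growth equal to vehicle treated cultures.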 The conditions noted are these: S. cerevisiae cln2 rad14 strain, hits give high values. The method in brief:
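The screen exposed genetically defined yeast (cln2 rad14) to test compounds and scored growth inhibition relative to vehicle-treated controls.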

A short description of assay [5]: NCI Yeast Anticancer Drug Screen. Data for the bub3 strain (AID 167). The note with it: S. cerevisiae bub3 mutant strain, hits give high values. The method in brief: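 Screening used yeast with an engineered genetic alteration affecting cell cycle control. Compound-exposed cultures were compared with vehicle cultures, and reduced growth was taken as inhibition.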

Assay [6] is described as follows: NCI Yeast Anticancer Drug Screen. Data for the mlh1 rad18 strain (AID 175). The conditions noted are these: S. cerevisiae mlh1 rad18 strain growth inhibition, hits give high values. In short, it runs like this: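 Compound-treated yeast growth, normalised to vehicle controls. Strain bears defined DNA repair mutations.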
Setting [7] is: at 5.0 µM (retest, dose inferred, filed as 0.5).
Setting [8] is: at 50.0 µM (retest, dose inferred, filed as 5.0).

About 79,000 compounds went through this panel and 15% of them were active in at least one assay; those are over-represented in the sample as a whole. Unmarked numbers belong to inactive results. Active and inactive are the calls of the source. Cut-off read from the data, not from the text of the source: active = growth inhibition above about 70%; inactive = the rest.

Regarding `O=[N+]([O-])c1ccc(N/N=C/COCCO)c([N+](=O)[O-])c1`, the growth inhibition in assay [1] (setting [7]) is 2%; in assay [1] (setting [8]) it was 20%; in assay [1] (at 50.0 µM), 37.4%; in assay [2] (setting [7]) it was 9%; in assay [2] (setting [8]), 11%; in assay [2] (at 50.0 µM) it was 11.8%. The growth inhibition in assay [3] (setting [7]) was 0%; in assay [3] (setting [8]) it was 62%; in assay [3] (at 50.0 µM), 23.1%; in assay [4] (setting [7]) it was 4%; in assay [4] (setting [8]), 2%; in assay [4] (at 50.0 µM), -24.2%. Further, the growth inhibition is -1% in assay [5] (setting [7]); 14% in assay [5] (setting [8]); 73.6% (active) in assay [5] (at 50.0 µM); 1% in assay [6] (setting [7]); 8% in assay [6] (setting [8]); 62% in assay [6] (at 50.0 µM).
Take `CC(=O)n1nc2c(c1CC(C)C)C(=O)C(Nc1ccccc1)=CC2=O`: the growth inhibition in assay [1] (setting [7]) was 1%; in assay [1] (setting [8]), 100% (active); in assay [1] (at 50.0 µM) it was 77% (active); in assay [2] (setting [7]), 1%; in assay [2] (setting [8]), 100% (active); in assay [2] (at 50.0 µM), 68.2%. For the same compound, the growth inhibition was 1% in assay [3] (setting [7]); 100% (active) in assay [3] (setting [8]); 80.2% (active) in assay [3] (at 50.0 µM); 6% in assay [4] (setting [7]); 99% (active) in assay [4] (setting [8]); 27.9% in assay [4] (at 50.0 µM). Also, the growth inhibition was -2% in assay [5] (setting [7]); 99% (active) in assay [5] (setting [8]); 23.2% in assay [5] (at 50.0 µM); 1% in assay [6] (setting [7]); 99% (active) in assay [6] (setting [8]); 78.3% (active) in assay [6] (at 50.0 µM).
For the compound `Cc1occc1C(=S)Nc1ccc(Cl)c(C(=O)OCC2CC2)c1`, the growth inhibition in assay [1] (setting [7]) was -14%; in assay [1] (setting [8]), -3%; in assay [1] (at 50.0 µM), 84.8% (active); in assay [2] (setting [7]), -21%; in assay [2] (setting [8]), 5%; in assay [2] (at 50.0 µM), 86% (active). Moreover, the growth inhibition in assay [3] (setting [7]) was -15%; in assay [3] (setting [8]), -3%; in assay [3] (at 50.0 µM), 81.4% (active); in assay [4] (setting [7]), 2%; in assay [4] (setting [8]) it was 62%; in assay [4] (at 50.0 µM) it was 82.5% (active). Besides, the growth inhibition was -3% in assay [5] (setting [7]); 17% in assay [5] (setting [8]); 80.2% (active) in assay [5] (at 50.0 µM); -2% in assay [6] (setting [7]); 8% in assay [6] (setting [8]); 16.2% in assay [6] (at 50.0 µM).
As to `CNC(=S)N/N=C/c1nccc(-c2ccccc2)c1C`, the growth inhibition in assay [1] (setting [7]) is 4%; in assay [1] (setting [8]), 93% (active); in assay [1] (at 50.0 µM) it was 23.8%; in assay [2] (setting [7]), -2%; in assay [2] (setting [8]), 96% (active); in assay [2] (at 50.0 µM), 48.9%. Further, the growth inhibition in assay [3] (setting [7]) is 3%; in assay [3] (setting [8]), 96% (active); in assay [3] (at 50.0 µM), 41.8%; in assay [4] (setting [7]), -9%; in assay [4] (setting [8]), 94% (active); in assay [4] (at 50.0 µM), 39.1%. Further, the growth inhibition is 2% in assay [5] (setting [7]); 94% (active) in assay [5] (setting [8]); -2.75% in assay [5] (at 50.0 µM); -3% in assay [6] (setting [7]); 93% (active) in assay [6] (setting [8]); 74.7% (active) in assay [6] (at 50.0 µM).
Turning to `Nc1ccc(S(=O)(=O)Nc2nc3ccccc3nc2N2CCCCCC2)cc1`, the growth inhibition in assay [1] (setting [7]) is 30%; in assay [1] (setting [8]) it was 79% (active); in assay [1] (at 50.0 µM) it was 43.5%; in assay [2] (setting [7]), 30%; in assay [2] (setting [8]), 87% (active); in assay [2] (at 50.0 µM), 48.1%. Besides, the growth inhibition in assay [3] (setting [7]) was 36%; in assay [3] (setting [8]), 92% (active); in assay [3] (at 50.0 µM) it was 82.2% (active); in assay [4] (setting [7]), 40%; in assay [4] (setting [8]) it was 92% (active); in assay [4] (at 50.0 µM) it was 82.5% (active). Besides, the growth inhibition is 44% in assay [5] (setting [7]); 95% (active) in assay [5] (setting [8]); 85.2% (active) in assay [5] (at 50.0 µM); 39% in assay [6] (setting [7]); 90% (active) in assay [6] (setting [8]); 85.6% (active) in assay [6] (at 50.0 µM).
`CCCCNC(=S)NC1C2CC3CC(C2)CC1C3` (configuration not stated): the growth inhibition in assay [1] (setting [7]) is -8%; in assay [1] (setting [8]) it was 78% (active); in assay [1] (at 50.0 µM), 97.4% (active); in assay [2] (setting [7]), -4%; in assay [2] (setting [8]), 64%; in assay [2] (at 50.0 µM), 98.5% (active). The growth inhibition in assay [3] (setting [7]) was -4%; in assay [3] (setting [8]), 90% (active); in assay [3] (at 50.0 µM), 97.9% (active); in assay [4] (setting [7]), 0%; in assay [4] (setting [8]), 39%; in assay [4] (at 50.0 µM), 92.2% (active). For the same compound, the growth inhibition is -8% in assay [5] (setting [7]); 24% in assay [5] (setting [8]); 90.4% (active) in assay [5] (at 50.0 µM); -13% in assay [6] (setting [7]); 93% (active) in assay [6] (setting [8]); 97.2% (active) in assay [6] (at 50.0 µM).
For `CCOC(=N)CCCSSc1ccc(N=[N+]=[N-])cc1`, the growth inhibition in assay [1] (setting [7]) was 15%; in assay [1] (setting [8]) it was 99% (active); in assay [1] (at 50.0 µM) it was 98.7% (active); in assay [2] (setting [7]), -15%; in assay [2] (setting [8]), 99% (active); in assay [2] (at 50.0 µM), 99.2% (active). Also, the growth inhibition in assay [3] (setting [7]) was -5%; in assay [3] (setting [8]), 97% (active); in assay [3] (at 50.0 µM), 99% (active); in assay [4] (setting [7]), -7%; in assay [4] (setting [8]) it was 97% (active); in assay [4] (at 50.0 µM) it was 98.5% (active). Further, the growth inhibition in assay [5] (setting [7]) was -7%; in assay [5] (setting [8]) it was 99% (active); in assay [5] (at 50.0 µM), 98.8% (active); in assay [6] (setting [7]) it was -3%; in assay [6] (setting [8]), 99% (active); in assay [6] (at 50.0 µM) it was 99.2% (active).
For `Nc1ccc(Cc2ccc(N)cc2[N+](=O)[O-])c([N+](=O)[O-])c1`, the growth inhibition is 1% in assay [1] (setting [7]); 0% in assay [1] (setting [8]); 14.6% in assay [1] (at 50.0 µM); 5% in assay [2] (setting [7]); 7% in assay [2] (setting [8]); 25.9% in assay [2] (at 50.0 µM). Also, the growth inhibition in assay [3] (setting [7]) was 6%; in assay [3] (setting [8]), 74% (active); in assay [3] (at 50.0 µM), 66.8%; in assay [4] (setting [7]), 5%; in assay [4] (setting [8]), 31%; in assay [4] (at 50.0 µM), 39%. For the same compound, the growth inhibition was -4% in assay [5] (setting [7]); -3% in assay [5] (setting [8]); 35.4% in assay [5] (at 50.0 µM); -6% in assay [6] (setting [7]); -2% in assay [6] (setting [8]); -18.9% in assay [6] (at 50.0 µM).
As for `c1ccc(N=C2c3ccsc3C(=Nc3ccccc3)c3ccsc32)cc1`, the growth inhibition is 25% in assay [1] (setting [7]); 98% (active) in assay [1] (setting [8]); 80% (active) in assay [1] (at 50.0 µM); 22% in assay [2] (setting [7]); 98% (active) in assay [2] (setting [8]); 75.5% (active) in assay [2] (at 50.0 µM). Further, the growth inhibition in assay [3] (setting [7]) is 21%; in assay [3] (setting [8]) it was 93% (active); in assay [3] (at 50.0 µM) it was 81.7% (active); in assay [4] (setting [7]), 5%; in assay [4] (setting [8]), 53%; in assay [4] (at 50.0 µM), 84.5% (active). The growth inhibition in assay [5] (setting [7]) was 51%; in assay [5] (setting [8]), 97% (active); in assay [5] (at 50.0 µM), 81.6% (active); in assay [6] (setting [7]), 29%; in assay [6] (setting [8]), 97% (active); in assay [6] (at 50.0 µM) it was 85.6% (active).

Values taken from PubChem BioAssay (NCI).
